In the library only some 10% were active in any assay of this set; here they are far more common.
PNC inhibitor: High Content Assay for Compounds that inhibit the Assembly of the Perinucleolar Compartment | PC3M PTB-GFP, PNC prevalence imaging, 16 h; hits give low values | 3.1% of 140,000 active | activity change (PNC), negative = inhibition, % at 10 µM;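 active = readout at or below -70, meaning at least 70% loss of cells showing the perinucleolar compartment, a nuclear body marking cancer cells; inconclusive = readout between -30 and a set limit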
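Read-out is percentage of cells bearing a perinucleolar compartment, from automated 20x imaging of fixed, Hoechst-stained PC3M PTB-GFP cells. Cells were seeded 4 h, then exposed 16 h to compound (23 nl of library stock) in duplicate plates.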
Lamin A splicing: qHTS Assay for Modulators of Lamin A Splicing; HeLa LMNA splicing GFP/RFP minigene ratio, 48 h; Potency, µM (doses to about 46.1 µM), actives largely listed as inhibitors; 0.01% of 200,000 active; AID 1487, 2009; active = well fitted inhibition curve with a large enough effect in the signal ratio, with a control signal flat, not every such curve was filed as active; inconclusive = small, poorly fitted or top-dose-only effect, or effect the other way, or a change in a side signal; the % refers to the signal ratio
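S3 HeLa cells stably expressing lamin A-EGFP splicing minigene plus DsRed2, 600 cells/well, 48 h compound exposure at 37C. Laser-scanning cytometry; analysed as GFP (500-530 nm)/RFP (575-640 nm) total intensity ratio; 0.5% DMSO vehicle.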
HPGD inh: qHTS Assay for Inhibitors of HPGD (15-Hydroxyprostaglandin Dehydrogenase). 15-hydroxyprostaglandin dehydrogenase [NAD(+)] (Homo sapiens), P15428. purified HPGD, NADH fluorescence kinetic, PGE2 substrate. Potency, µM, most hits filed as inhibitors. 4.3% of 150,000 active. AID 894, 2007
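NADH formation kinetics: reaction with 30 uM PGE2 and 1 mM NAD+ (final), 20 nM enzyme, Tris-HCl pH 8 with Tween 20, after 15 min compound preincubation at room temperature. Fluorescence change, last versus first of five reads.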
ALOX12 inhib: qHTS Assay for Inhibitors of 12-hLO (12-human lipoxygenase). AID 1452, 2008. 0.12% of 150,000 active. Polyunsaturated fatty acid lipoxygenase ALOX12 (Homo sapiens), P18054. purified 12-hLO, xylenol orange hydroperoxide absorbance. Potency, µM (titrated, usually from 57.1 µM), hits mostly inhibitors; active = well fitted inhibition curve with a large enough effect; inconclusive = small, poorly fitted or top-dose-only effect; note: nearly all actives have a fitted effect of over 55% in size
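Hydroperoxide formation by human 12-lipoxygenase from 40 uM arachidonic acid was followed colorimetrically via ferric-xylenol orange complex, using the 573/405 nm absorbance ratio. Enzyme concentration was 150 nM, with 30 min reaction at room temperature.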
ALDH1A1 inh: qHTS Assay for Inhibitors of Aldehyde Dehydrogenase 1 (ALDH1A1); Purified ALDH1A1, NADH fluorescence, propionaldehyde substrate; 7.3% of 220,000 active; Potency, µM (series often up to 75.3 µM), most hits filed as inhibitors
Target sequence (P00352 whole entry, looked up): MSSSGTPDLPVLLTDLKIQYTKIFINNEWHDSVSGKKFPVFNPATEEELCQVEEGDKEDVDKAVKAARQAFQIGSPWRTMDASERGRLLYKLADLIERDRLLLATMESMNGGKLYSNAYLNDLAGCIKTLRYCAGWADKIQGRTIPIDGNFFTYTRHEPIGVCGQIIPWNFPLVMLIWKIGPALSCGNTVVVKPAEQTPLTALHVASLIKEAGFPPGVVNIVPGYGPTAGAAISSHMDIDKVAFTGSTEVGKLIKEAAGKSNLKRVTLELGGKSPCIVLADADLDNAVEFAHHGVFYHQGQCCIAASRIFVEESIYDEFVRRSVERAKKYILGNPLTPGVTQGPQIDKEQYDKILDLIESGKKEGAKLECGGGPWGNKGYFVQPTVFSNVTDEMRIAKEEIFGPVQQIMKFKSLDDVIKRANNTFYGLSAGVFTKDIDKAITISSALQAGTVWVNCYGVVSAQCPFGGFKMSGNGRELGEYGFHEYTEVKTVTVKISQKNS
Large screens that a line does not name were inactive; ! = a repeat was not active. Unless noted, calls come from the whole dose curve; as a rule, active = well fitted inhibition curve with a large enough effect (not every such curve was filed as active); inconclusive = small, poorly fitted or top-dose-only effect, or another doubt; inactive = no such curve, though single readings can be large or run the other way.

COc1ccc(C(CNC(=O)COc2cc(C)cc(C)c2)N2CCOCC2)cc1 (configuration not stated)	none (no result: PNC inhibitor, HPGD inh, ALOX12 inhib, ALDH1A1 inh)
COc1cc(NC(=O)CCN2CCN(Cc3ccccc3)CC2)cc(OC)c1	ALDH1A1 inh 11µM
O=C(Cn1c(-c2cccs2)cc2ccccc21)N1CCN(c2ccccc2F)CC1	none (no result: PNC inhibitor, HPGD inh, ALOX12 inhib, ALDH1A1 inh)
COCCCn1c(SCc2nnc(-c3ccccc3)o2)nc2sc3c(c2c1=O)CCC3	PNC inhibitor inconclusive, HPGD inh 14µM, ALDH1A1 inh inconclusive
Cc1cc(NC(=O)CCNS(=O)(=O)c2ccc3c(c2)CCCC(=O)N3)ccc1Br	none (no result: PNC inhibitor, HPGD inh, ALOX12 inhib, ALDH1A1 inh)
COC(=O)c1c(O)cc(=O)n2c1CCCCC2	ALDH1A1 inh 1.78µM (no result: PNC inhibitor, HPGD inh, ALOX12 inhib)
CCCCOc1ccc(C(=O)N/C(=C/c2cccc([N+](=O)[O-])c2)C(=O)O)cc1	ALDH1A1 inh 11µM (no result: PNC inhibitor, Lamin A splicing, HPGD inh, ALOX12 inhib)
Cc1c(N/N=C(\C#N)C(=O)c2ccc(Cl)cc2)c(=O)n(-c2ccccc2)n1C	Lamin A splicing inconclusive, HPGD inh 28µM, ALOX12 inhib inconclusive, ALDH1A1 inh inconclusive
CN(C)N1C(N)=C(C#N)C(c2cccs2)C2=C1CC(C)(C)CC2=O (configuration not stated)	Lamin A splicing inconclusive, ALDH1A1 inh 10µM (no result: PNC inhibitor, HPGD inh, ALOX12 inhib)
CCOC(=O)c1c(S(=O)(=O)N2CCCC(C(=O)N3CCN(c4cccc(C)c4C)CC3)C2)c(C)n(C)c1C (configuration not stated)	none (no result: PNC inhibitor, HPGD inh, ALOX12 inhib, ALDH1A1 inh)
COc1cccc(NC(=O)CSc2nc3n[nH]c(C)c3c(=N)n2-c2cccc(OC)c2)c1	HPGD inh inconclusive, ALDH1A1 inh inconclusive
CCOc1ccc(OCC)c(NC(=O)CN2CCN(c3cccc(C)c3)CC2)c1	Lamin A splicing inconclusive, ALDH1A1 inh inconclusive
O=C(NNC(=S)Nc1ccc(OC(F)F)cc1)c1cc2c(s1)CCCC2	Lamin A splicing inconclusive, ALDH1A1 inh 8.91µM
O=C(NO)c1ccccc1O	Lamin A splicing inconclusive
Cc1[nH]cnc1CSCc1ccc(F)cc1	PNC inhibitor inconclusive
O=c1[nH][nH]cc1C=Nc1ccccc1O	Lamin A splicing inconclusive, ALDH1A1 inh inconclusive
Cc1nn(-c2ccccc2)c(Cl)c1/C=N/Nc1ccc(Cl)c(C(=O)O)c1	Lamin A splicing inconclusive, HPGD inh inconclusive
COC(=O)c1ccc(COc2ccccc2/C=C(\C#N)C(=O)Nc2ccc(C)cc2)cc1	PNC inhibitor inconclusive
CCOC(=O)/C=C1\NC(C)(C)Cc2cc(OC)c(O)cc21	PNC inhibitor inconclusive, HPGD inh 35.5µM, ALDH1A1 inh 11.2µM
CN(Cc1ccccc1)C(=O)COC(=O)c1ccc(S(=O)(=O)N(C)C)cc1	none (no result: PNC inhibitor, HPGD inh, ALOX12 inhib)
CCCn1c(C)nc2c(N(CCOC)CCOC)nc(C)nc21	none (no result: PNC inhibitor, Lamin A splicing)
O=C(O)[C@@H]1[C@@H](C(=O)Nc2ncccn2)[C@@H]2C=C[C@@H]1O2	none (no result: PNC inhibitor, Lamin A splicing)
CN(C1CCS(=O)(=O)C1)S(=O)C12CC3CC(CC(C3)C1)C2 (configuration not stated)	PNC inhibitor -100.0, ALDH1A1 inh inconclusive
CCOC(=O)c1c(NC(=O)CSc2ncn[nH]2)sc(C)c1C	PNC inhibitor inconclusive, Lamin A splicing inconclusive, ALDH1A1 inh 25.1µM
COc1cc(C(=O)OCC(=O)N(C)Cc2ccccc2)cc(OC)c1OC	PNC inhibitor -100
CCOc1cc(C(=O)NC(=S)Nn2cnnc2)cc(OCC)c1OCC	ALDH1A1 inh 11µM (no result: PNC inhibitor, HPGD inh, ALOX12 inhib)
COCC(=O)N(Cc1cc2ccc(C)cc2[nH]c1=O)c1ccc(OC)cc1	none
O=c1[nH]c(Cc2ccc(F)cc2)nc2scc(-c3ccc(F)cc3)c12	Lamin A splicing inconclusive, HPGD inh 22.4µM, ALDH1A1 inh 31.6µM
COC(=O)c1c(C)c2c(c(C)c1O)OC(=O)c1c(C)c(Cl)c(O)c(Cl)c1O2	HPGD inh 7.1µM! (no result: PNC inhibitor, Lamin A splicing)

Screens from PubChem BioAssay.
